# Assay outcomes as filed in PubChem BioAssay.
# Hits are enriched below; roughly 6.8% of the tested compounds scored in any of these assays.
# Pf Dd2 inh = blocks growth of Plasmodium falciparum Dd2 parasites; P. falciparum Dd2 growth, SYBR Green, 72 h; active compounds read low; activity change, % at 10 µM; actives 2.3% (n = 94,000); in the data active means activity change below about -80%; inconclusive means no clear call, values can overlap the other calls
# T cruzi growth = T. cruzi proliferation inhibition; inhibition, % at 8.34 µM; actives 5.9% (n = 77,000); T. cruzi beta-gal in NIH3T3, GalScreen luminescence, 90 h;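 active means mean inhibition above about 93%, with at least 55% of replicates each passing it, limit read from the data, passing the limit was not always enough; inconclusive means only one of those two conditions holds; inactive means neither condition holds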
# C diff growth = inhibitors of Clostridium difficile growth; growth activity, negative = inhibition, % at 16 µg/mL (by protocol); Clostridium difficile clinical isolate growth, OD600, 24 h; active compounds read low; actives 0.25% (n = 86,000);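 active means mean growth activity at or below -80% and every replicate also at or below -80%; inconclusive means mean at or below -80% but some replicate above -80%; inactive means mean growth activity above -80%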;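 further: 0% = DMSO wells and -100% = levofloxacin 16 µg/mL wells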
# * marks the source's active call; other numbers are inactive results; ? = inconclusive; nt = no result given.
SMILES,Pf Dd2 inh,T cruzi growth,C diff growth
C[C@@H]1CCCCO[C@H](CN(C)Cc2ccc(Cl)c(Cl)c2)[C@@H](C)CN([C@@H](C)CO)C(=O)c2cc(NC(=O)C3CCCCC3)ccc2O1,-91.3*,90.2,13.4
C[C@H](O)C#Cc1ccc2c(c1)O[C@@H](CN(C)C(=O)CC1CC1)[C@H](C)CN([C@@H](C)CO)S2(=O)=O,nt,-23.1,-2.6
C[C@H](CO)N1C[C@H](C)[C@H](CN(C)Cc2ccc(Oc3ccccc3)cc2)Oc2ccc(NC(=O)Cc3cn(C)c4ccccc34)cc2CC1=O,-82.7*,35.9,9.0
CCC(=O)N1CCCCN2[C@@H](CO)[C@@H](c3ccc(C#CCOC)cc3)[C@@H]2C1,6.2,30.6,-1.9
CC(C)C#Cc1ccc2c(c1)O[C@H](CN(C)C(=O)C1CCC1)[C@H](C)CN([C@H](C)CO)S2(=O)=O,-23.5,81.7,nt
COc1ccc(NC(=O)Nc2ccc3c(c2)C(=O)N([C@H](C)CO)C[C@H](C)[C@@H](CN(C)S(=O)(=O)c2ccc(C)cc2)OCCCC[C@H](C)O3)cc1,-53.6,60.9,nt
COc1ccc(CN(C)C[C@@H]2Oc3c(NC(=O)Nc4ccc(OC)cc4)cccc3C(=O)N([C@H](C)CO)C[C@@H]2C)cc1,-5.9,-7.2,-2.4
C[C@@H]1CN([C@@H](C)CO)C(=O)c2c(c3ccccc3n2C)-c2ccccc2CO[C@@H]1CN(C)Cc1cccc2c1OCCCO2,-84.8*,nt,17.0
N#C[C@H]1[C@@H](c2ccc(C#CC3(O)CCCC3)cc2)[C@@H](CO)N1C(=O)C1CCCCC1,18.2,92.6,-0.1
O=C(C[C@@H]1C=C[C@H](NC(=O)c2ccc(F)cc2)[C@H](CO)O1)NCc1ccncn1,1.3,0.7,-0.7
COc1ccc2c3c([nH]c2c1)[C@H](CO)N(Cc1cccc(F)c1)CC31CN(Cc2ccccn2)C1,-73.1,nt,0.8
COc1ccc(CN(C)C[C@H]2OCCCC[C@H](C)Oc3ccc(NC(=O)Nc4ccc5c(c4)OCO5)cc3C(=O)N([C@@H](C)CO)C[C@H]2C)cc1,?,58.3,nt
COc1ccc(NC(=O)N(C)C[C@H]2Oc3c(NC(=O)CCCCCC(=O)Nc4ccccc4N)cccc3C(=O)N([C@@H](C)CO)C[C@@H]2C)cc1,-25.5,nt,8.2
O=C(NCC1CC1)[C@@H]1[C@@H](CO)[C@@H]2Cn3c(ccc(C4=CCCC4)c3=O)[C@H]1N2C(=O)C1CC1,-1.8,68.7,2.8
C[C@@H]1CN([C@@H](C)CO)C(=O)c2ccccc2-c2ccccc2CO[C@H]1CN(C)C(=O)Nc1cccc(C(F)(F)F)c1,-87.4*,48.8,0.3
C[C@H]1CN([C@@H](C)CO)C(=O)c2ccccc2-c2ccccc2CO[C@@H]1CN(C)C(=O)Nc1ccc(-c2ccccc2)cc1,-86.4*,nt,-14.7
C[C@H](CO)N1C[C@H](C)[C@@H](CN(C)C(=O)NC2CCCCC2)Oc2ncc(/C=C/c3ccccc3)cc2C1=O,-83.7*,nt,6.0
O=C(C[C@@H]1C[C@H]2c3cc(NC(=O)NC4CCCC4)ccc3O[C@H]2[C@@H](CO)O1)NCc1ccc2c(c1)OCO2,-4.7,nt,-28.6
O=C(NC[C@@H]1CC[C@@H]2[C@@H](CN2Cc2cccc(Cl)c2)O1)C1CCOCC1,-6.8,nt,-4.3
C[C@@H]1CN([C@H](C)CO)C(=O)c2cccc(NS(=O)(=O)c3ccc(Cl)cc3)c2O[C@@H]1CN(C)CC1CCCCC1,-15.8,29.2,14.6
O=S(=O)(Cc1ccccc1)N1CCCCN2[C@@H](CO)[C@@H](c3ccc(-c4cccnc4)cc3)[C@@H]2C1,-52.6,89.3,-10.9
C[C@H](CO)N1C[C@H](C)[C@H](CN(C)C(=O)Nc2ccc(C(F)(F)F)cc2)Oc2c(NC(=O)CCCCCC(=O)Nc3ccccc3N)cccc2C1=O,-88.6*,nt,-11.5
O=C(Nc1ccc(F)cc1)N1C[C@@H]2N[C@H](C1)C2c1ccc(/C=C/c2ccccc2)cc1 (stereo partly specified),-35.7,nt,-100.0*
C[C@@H]1CCCCO[C@H](CN(C)S(=O)(=O)c2cccs2)[C@@H](C)CN([C@H](C)CO)C(=O)c2cc(NC(=O)Nc3ccc4c(c3)OCO4)ccc2O1,-74.2,33.2,4.4
CO[C@@H]1CN(C)C(=O)c2ccc(NC(=O)c3cccnc3)cc2OC[C@@H](C)N(CC2CC2)C[C@H]1C,30.4,16.1,nt
SMILES,Pf Dd2 inh,T cruzi growth,C diff growth
C[C@H]1CN([C@@H](C)CO)S(=O)(=O)c2ccc(C#Cc3ccncc3)cc2O[C@@H]1CN(C)S(=O)(=O)c1ccccc1,-93.1*,23.4,3.7
Cc1cc(C)cc(NC(=O)Nc2ccc3c(c2)C(=O)N(C)[C@@H]2CC[C@H](CC(=O)O)O[C@H]2CO3)c1,11.8,11.0,-1.0
COc1ccc(NC(=O)Nc2cccc3c2O[C@H](CN(C)Cc2ccc(C(=O)Nc4ccccc4N)cc2)[C@@H](C)CN([C@H](C)CO)C3=O)cc1,-83.5*,nt,11.3
Cc1ccc(S(=O)(=O)N(C)C[C@@H]2Oc3cc(C#Cc4ccncc4)ccc3S(=O)(=O)N([C@H](C)CO)C[C@H]2C)cc1,-79.2,79.5,1.3
COc1ccc(S(=O)(=O)Nc2ccc3c(c2)C(=O)N([C@@H](C)CO)C[C@H](C)[C@@H](CN(C)C(=O)Nc2ccc(F)cc2)OCCCC[C@H](C)O3)cc1,-51.3,112.8,2.0
CCC(=O)N1CCC2(CC1)CN(Cc1ccc(Cl)cc1)[C@H](CO)c1[nH]c3cc(OC)ccc3c12,-88.1*,nt,9.0
Cc1noc(C)c1S(=O)(=O)N(C)C[C@@H]1OCCCC[C@H](C)Oc2ccc(NC(=O)C3CCCCC3)cc2C(=O)N([C@@H](C)CO)C[C@H]1C,-82.8*,-7.6,-0.8
Cc1noc(C)c1S(=O)(=O)N(C)C[C@H]1OCCCC[C@@H](C)Oc2ccc(NC(=O)C3CCCCC3)cc2C(=O)N([C@@H](C)CO)C[C@@H]1C,-81.9*,58.6,9.0
C[C@@H]1CN([C@H](C)CO)C(=O)c2c(c3ccccc3n2C)-c2ccccc2CO[C@@H]1CN(C)Cc1cccc2c1OCCCO2,-84.5*,nt,16.1
Cc1noc(C)c1NC(=O)Nc1ccc2c(c1)C(=O)N([C@H](C)CO)C[C@@H](C)[C@@H](CN(C)S(C)(=O)=O)O2,-91.6*,94.3,nt
OC[C@H]1[C@@H](c2ccc(C#Cc3ccccc3)cc2)[C@@H]2CN(Cc3cncnc3)CCCCN12,-54.7,84.7,11.6
O=C(c1ccccc1F)N1CC[C@H]2[C@H](CO)Nc3ccc(-c4ccccc4)cc3[C@H]21,-3.2,79.9,-0.2
C[C@@H]1CN([C@@H](C)CO)C(=O)c2cc(NS(=O)(=O)c3cn(C)cn3)ccc2O[C@@H](C)CCCCO[C@H]1CN(C)C(=O)CCC(F)(F)F,-0.2,33.8,-5.6
C[C@H](CO)N1C[C@H](C)[C@@H](CN(C)C(=O)Nc2ccc(-c3ccccc3)cc2)OCc2ccccc2-c2c(n(C)c3ccccc23)C1=O,-94.1*,nt,7.4
COCC(=O)Nc1ccc2c(c1)[C@H]1C[C@@H](CC(=O)NCc3ccncc3)O[C@@H](CO)[C@H]1O2,19.4,39.3,-3.2
Cc1ccc(S(=O)(=O)N(C)C[C@@H]2Oc3c(NC(=O)c4nc5ccccc5s4)cccc3C(=O)N([C@@H](C)CO)C[C@H]2C)cc1,-84.8*,68.1,-0.3
CCCNC(=O)[C@@H]1N[C@@H]2c3ccc(-c4cccc(F)c4)c(=O)n3C[C@@H]2[C@H]1CO,2.1,-23.5,-5.4
CO[C@@H]1CN(C)C(=O)c2ccc(NC(=O)C3CCCCC3)cc2OC[C@@H](C)NC[C@@H]1C,nt,75.6,nt
